Only some compounds are listed: those with a hit (about 4% of all), similar ones and a draw of the others.
TROY NFkB inh: TROY signaling inhibition. Q293 LMP1-TROYcd NF-kB luciferase reporter, 4 h. inhibition, % at 10 µM. actives 0.98% (n = 360,000);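 active = compounds whose plate-normalised and pattern-corrected inhibition of the luciferase reporter signal at the single screening dose is 50% or more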
EBV LMP1 NFkB: inhibitors of Epstein-Barr LMP1-induced NF-kappaB reporter; LMP1-induced NF-kappaB luciferase reporter cells, luminescence; inhibition, % at 12.5 µM; actives 0.69% (n = 350,000); AID 504558; in the data active = inhibition above about 41%;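 note: 0% = neutral control wells and 100% = reference inhibitor control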
TWEAK-Fn14 inh: blocks TWEAK-Fn14 interaction in a reporter cell assay; TWEAK-stimulated Fn14 reporter cells, luciferase luminescence, 8 h; inhibition, % at 10 µM; actives 2% (n = 360,000); in the data active = inhibition above about 50%
HIF-2a block: inhibitors of HIF-2a | 786-0 RCC cells HIF-2a reporter, luciferase luminescence, overnight | inhibition, % at 18.8 µM | actives 0.72% (n = 360,000) | AID 624352;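 active = inhibition of the luminescence signal of 40% or more relative to plate controls, in a single-dose primary screen at 18.75 µM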
Peg3 prom inh: Peg3 promoter activity inhibition. actives 1.7% (n = 360,000). HeLa PEG-Prom luciferase reporter, luminescence, overnight. inhibition, % at 20 µM;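 active = inhibition of at least 50% at 20 µM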
MITF TRPM1 inh: inhibitors of MITF-driven TRPM1 promoter in melanoma cells; SK-MEL-5 TRPM1 promoter luciferase, 24 h; inhibition, % at 12.5 µM; actives 0.83% (n = 330,000); AID 488899;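 active = mean inhibition across replicates of 60% or more, whatever share of single replicates reaches that level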
Mdm2-MdmX confirm: Mdm2/MdmX (human) interaction inhibition, confirmed; shares compounds with HIF-2a block; SaOS-2 split-luciferase Mdm2/MdmX complementation, luminescence; inhibition, % at 8 µM; actives 99% (n = 740);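 active = mean inhibition of the luminescence signal across two replicates at or above 26 percent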
Target sequence (O15151 whole entry, looked up): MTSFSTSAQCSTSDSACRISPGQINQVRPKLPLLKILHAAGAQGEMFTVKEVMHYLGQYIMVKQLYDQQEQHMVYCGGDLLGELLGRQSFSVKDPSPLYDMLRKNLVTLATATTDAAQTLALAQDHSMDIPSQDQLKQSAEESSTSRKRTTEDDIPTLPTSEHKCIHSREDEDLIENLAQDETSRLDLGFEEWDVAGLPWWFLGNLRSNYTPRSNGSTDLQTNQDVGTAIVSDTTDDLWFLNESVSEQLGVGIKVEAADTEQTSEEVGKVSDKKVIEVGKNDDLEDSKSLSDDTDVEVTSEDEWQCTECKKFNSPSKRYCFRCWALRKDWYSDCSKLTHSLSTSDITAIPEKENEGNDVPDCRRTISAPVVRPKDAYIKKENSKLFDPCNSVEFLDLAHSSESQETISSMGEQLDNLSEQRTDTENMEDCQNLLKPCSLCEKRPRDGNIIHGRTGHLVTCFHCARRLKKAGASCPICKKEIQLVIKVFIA
Target sequence (Q00987 whole entry, looked up): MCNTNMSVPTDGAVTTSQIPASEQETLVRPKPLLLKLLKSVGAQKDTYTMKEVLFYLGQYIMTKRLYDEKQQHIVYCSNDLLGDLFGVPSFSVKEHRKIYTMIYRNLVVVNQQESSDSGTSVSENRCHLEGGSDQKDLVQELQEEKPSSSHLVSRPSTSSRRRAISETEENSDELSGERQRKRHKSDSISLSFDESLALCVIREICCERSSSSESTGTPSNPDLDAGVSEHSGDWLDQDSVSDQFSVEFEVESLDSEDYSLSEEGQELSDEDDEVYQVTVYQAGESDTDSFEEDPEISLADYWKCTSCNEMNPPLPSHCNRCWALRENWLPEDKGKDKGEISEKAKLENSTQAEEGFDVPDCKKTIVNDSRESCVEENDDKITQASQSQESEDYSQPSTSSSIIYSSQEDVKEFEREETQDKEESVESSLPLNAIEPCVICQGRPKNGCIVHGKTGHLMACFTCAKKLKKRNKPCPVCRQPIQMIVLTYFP
HIF-2a inh conf: HIF-2a inhibition, single concentration confirmation; shares compounds with HIF-2a block; 786-0 RCC cells, HIF-2a luciferase reporter luminescence, overnight; AID 651580; inhibition, % at 18.8 µM; actives 56% (n = 1,800);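 active = mean inhibition across four replicates of at least 40 percent at the single tested concentration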
HIF-1a counter: HIF-1a inhibition counter-screen for HIF-2a hits. shares compounds with HIF-2a block. MiaPaCa-2 HIF-1a luciferase reporter, desferoxamine, overnight. inhibition, % at 18.8 µM. actives 72% (n = 1,800);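 active = mean inhibition of the reporter signal across four replicates at the single tested dose of 50% or more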
* = called active by the depositor; . = not tested or not shown.

SMILES | TROY NFkB inh | EBV LMP1 NFkB | TWEAK-Fn14 inh | HIF-2a block | Peg3 prom inh | MITF TRPM1 inh | HIF-2a inh conf | HIF-1a counter | others
CCC(C)N(CC(=O)Nc1cccc(C)c1C)C(=O)CCl (stereo not drawn) | 7.8 | 36.8 | 59.6* | 51.0* | 43.5 | 14.5 | 45.9* | 53.5* | Mdm2-MdmX confirm=102.7*
CC(=O)Nc1ccc2c(c1)CCc1ccccc1-2 | -48.1 | -15.2 | -3.7 | -127.6 | -202.1 | -27.7 | . | .
O=C(NC1CCCCC1)c1n[nH]c2c1CCCCC2 | 83.3* | 53.7* | 99.1* | 44.4* | 55.6* | . | 74.7* | 74.2*
Cc1nc2nc(C)n(CCN3CCOCC3)c(=O)c2c(-c2cccc([N+](=O)[O-])c2)c1C(=O)CCCCCCCCCCN1CCC(c2ccccc2)(c2ccccc2)CC1 | 48.7 | 1.4 | 95.6* | 84.2* | 94.9* | 99.3* | 17.1 | 107.1*
CCCNC(=O)C1(C)CCCN(C(=O)COc2ccc(Cl)cc2Cl)C1 (stereo not drawn) | -7.5 | . | -9.4 | -1.9 | 22.4 | . | . | .
COc1ccc(C=C2CCC3C(=O)CCCC3(C)C2=O)cc1 (stereo not drawn) | -57.8 | -12.9 | -30.8 | -230.2 | -329.7 | . | . | .
O=C1Nc2cc(C(=O)NCCCN3CCOCC3)ccc2S/C1=C/c1ccccc1F | -15.6 | 1.4 | -7.0 | -2.7 | 16.1 | -0.5 | . | .
Cc1ccc(C(=O)N/N=C\c2ccc([N+](=O)[O-])s2)cn1 | -5.0 | 1.5 | 20.3 | 63.4* | 26.7 | 109.4* | 56.2* | 55.9*
COc1ccc(C(=O)/C=C/C(=O)N(CC(=O)NCCC(C)C)Cc2cccs2)c(O)c1 | -25.0 | 15.8 | 14.1 | 95.7* | 105.2* | 84.0* | 91.4* | 55.9*
CCc1ccc(/C=C/c2c([N+](=O)[O-])c(=O)n(C)c(=O)n2C)cc1 | 13.3 | 6.4 | 65.2* | 46.2* | 25.2 | 9.4 | 36.3 | 31.5
O=C(O)c1cc(C(=O)O)cc(N2C(=O)CSC2=S)c1 | -4.8 | 0.8 | 16.2 | -1.2 | -26.4 | -5.0 | . | .
CC1=CC(C)(C)N2C(=O)C(=O)c3cc(OC(=O)c4ccco4)cc1c32 | 18.8 | -4.4 | 26.9 | 22.1 | 0.3 | -1.9 | . | .
CC1=CC(C)(C)Nc2ccc(OC(=O)c3ccco3)cc21 | 37.9 | -36.2 | 87.8* | 81.0* | 45.7 | 8.0 | 83.3* | 92.2*
Cc1ccc(S(=O)(=O)C[C@@H]2OC[C@H](Cc3ccccc3)N2S(=O)(=O)c2ccc(C)cc2)cc1 | . | . | . | -2.9 | . | . | . | .
CC(C)c1ccc(/C=C(\c2nc3ccccc3[nH]2)S(=O)(=O)c2ccccc2)cc1 | 5.7 | -72.1 | 93.8* | 90.1* | 104.5* | 87.5* | 97.8* | 104.2* | Mdm2-MdmX confirm=103.0*
O=C1c2cccnc2C(=O)N1CO | -26.8 | 6.0 | -12.3 | 18.0 | 15.7 | -6.8 | . | .
Cc1nn(CC(=O)Nc2cccc(O)c2)c(=O)c2ccccc12 | -5.8 | -3.1 | 14.0 | 4.0 | 7.2 | . | . | .
Cn1c(/C=C/c2ccc(Cl)cc2Cl)c([N+](=O)[O-])c(=O)n(C)c1=O | 8.8 | -30.4 | 73.3* | 69.1* | 102.6* | . | 41.0* | 105.6*
C=CC(C)(C)c1c(O)c(CC=C(C)C)c(O)c2c(=O)c3ccc(O)c(O)c3oc12 | 46.4 | 34.0 | 76.5* | 10.4 | 61.0* | . | . | . | Mdm2-MdmX confirm=97.2*
N#C/C(=C\c1ccccc1)C(=O)N(c1ccccn1)C1CCCCC1 | 9.4 | -8.8 | 1.5 | 45.4* | 21.9 | 12.8 | 45.9* | 20.2
CC(C)C(=O)NC(c1ccc(N(C)C)cc1)c1c(O)ccc2ccccc12 (stereo not drawn) | 20.1 | -9.7 | 33.1 | 16.0 | 20.5 | 9.2 | . | .
COc1cccc(F)c1C(C[N+](=O)[O-])c1c(N)n(C)c(=O)n(C)c1=O (stereo not drawn) | 43.2 | -7.3 | 58.1* | 88.5* | 104.2* | 67.1* | 79.1* | 106.0*
O=C(COC(=O)c1ccccc1C(=O)c1ccc(Cl)c([N+](=O)[O-])c1)NC1CC1 | 65.3* | 49.7* | 95.2* | 84.5* | 99.4* | 81.1* | 29.7 | 100.8* | Mdm2-MdmX confirm=102.7*
COCCNC(=O)C1CCC(Cn2c(=S)[nH]c3ccccc3c2=O)CC1 (stereo not drawn) | -12.4 | 3.7 | -14.2 | 11.7 | 10.1 | 10.2 | . | .
COc1ccccc1CNc1nc(NCc2ccc(NC(C)=O)cc2)c2sccc2n1 | 16.4 | . | 0.7 | 56.6* | 72.5* | . | 13.9 | 70.3*
SMILES | TROY NFkB inh | EBV LMP1 NFkB | TWEAK-Fn14 inh | HIF-2a block | Peg3 prom inh | MITF TRPM1 inh | HIF-2a inh conf | HIF-1a counter | others
NC(=S)n1[nH]c(-c2ccc([N+](=O)[O-])cc2)c(N=Nc2ccc(O)cc2)c1=O | -8.7 | -18.9 | -34.0 | -5.3 | -1.1 | 4.3 | . | .
Cc1cc(C)c2nc(C)cc(N/N=C/c3ccc(O)cc3)c2c1 | -52.7 | -20.0 | -352.4 | 92.8* | 108.3* | 86.0* | . | . | Mdm2-MdmX confirm=103.0*
O=C(O)/C=C/C(=O)c1ccc2c(c1)CCc1ccccc1-2 | -27.4 | 4.0 | 22.5 | 49.6* | 99.7* | . | 57.1* | 102.7*
O=C(c1ccc([N+](=O)[O-])cc1)N1CCSC1c1ccccc1Cl (stereo not drawn) | 0.1 | 7.7 | -1.0 | 21.0 | 11.8 | 3.0 | . | .
O=C(NCCc1ccccc1)c1ccc2c(c1)S(=O)(=O)N=C1CCCCCN12 | -36.4 | -4.1 | -14.9 | -43.7 | -69.6 | -20.3 | . | .
O=C(NCCSc1ncc(-c2ccc(F)cc2)[nH]1)c1ccc2c(c1)OCO2 | -0.9 | -4.0 | -20.5 | -28.0 | -11.2 | 28.1 | . | .
CC(C)(C)c1ccc(-c2noc(CCC(=O)NCC3CCCO3)n2)cc1 (stereo not drawn) | -3.5 | 42.5* | 25.9 | 79.9* | -151.2 | 83.8* | 94.6* | -80.2
CC(C)(C)c1ccc(-c2noc(CCC(N)=O)n2)cc1 | 46.3 | 53.5* | 10.7 | 86.8* | 48.7 | 70.9* | 94.0* | -8.9
Cc1ccc(NC(=O)c2cc(-c3cccs3)nc3ccccc23)nc1 | 13.1 | -7.7 | 14.3 | -6.2 | 41.1 | 1.3 | . | .
FC(F)(F)c1cccc(Sc2nc(-c3ccccc3)nnc2C(F)(F)F)c1 | 23.2 | 5.5 | 17.8 | 44.5* | 36.3 | 35.4 | 6.1 | 69.9*
COc1cc2nc(N3CCN(c4cc(C)ccc4C)CC3)nc(N)c2cc1OC | 41.9 | 4.2 | -295.7 | 38.7* | 101.7* | 11.9 | -9.1 | 102.4* | Mdm2-MdmX confirm=102.7*
CC(=O)N1N=C(c2ccco2)CC1c1cccs1 (stereo not drawn) | -5.7 | -12.2 | 11.3 | -1.3 | 1.6 | 10.8 | . | .
